Test results published in PubChem BioAssay (NCATS).
Results filed as inconclusive are left out. Active and inactive are the calls of the source. Calls follow the shape of the dose curve; as a rule, active = well fitted inhibition curve with a large enough effect; inconclusive = small, poorly fitted or top-dose-only effect; inactive = flat fitted curve, though single readings scatter.

Assays:
Experiment in all cases: qHTS profiling for inhibitors of Plasmodium falciparum proliferation (AID 504749); also: nearly all actives have a fitted effect of over 60% in size
Details in all cases: P. falciparum in erythrocytes, SYBR Green DNA, 72 h
CP291 = test system: CP291
Summary of the method: (§1)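 P. falciparum-infected erythrocytes (0.3% parasitemia, 2.5% hematocrit) incubated with compound 72 h at 37 C, 5% CO2. Parasite DNA detected by SYBR Green after lysis, overnight at room temperature; normalised to 0.29 uM artemisinin and DMSO.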

CP297 = test system: CP297
Summary of the method: as §1

CP305 = test system: CP305
Summary of the method: as §1

CP315 = test system: CP315
Summary of the method: as §1

CP325 = test system: CP325
Summary of the method: as §1

CP329 = test system: CP329
Summary of the method: as §1

CP335 = test system: CP335
Summary of the method: as §1

DFO2036 = test system: DFO2036
Summary of the method: as §1

DIV14 = test system: DIV14
Summary of the method: as §1

DIV17 = test system: DIV17
Summary of the method: as §1

DIV30 = test system: DIV30
Summary of the method: as §1

Dd2 = test system: Dd2
Summary of the method: as §1

ECU = test system: ECU
Summary of the method: as §1

GB4 = test system: GB4
Summary of the method: as §1

HB3 = test system: HB3
Summary of the method: as §1

ICS = test system: ICS
Summary of the method: as §1

JCK = test system: JCK
Summary of the method: as §1

N140 = test system: N140
Summary of the method: as §1

P93_24 = test system: P93_24
Summary of the method: as §1

P94_40 = test system: P94_40
Summary of the method: as §1

Measured: Potency
Potency is read from the fitted curve at half-maximal effect.

CC(=O)O[C@H]1C(=O)[C@@]2(C)[C@H]([C@H](OC(=O)c3ccccc3)[C@]3(O)C[C@H](OC(=O)[C@H](O)[C@@H](NC(=O)c4ccccc4)c4ccccc4)C(C)=C1C3(C)C)[C@]1(OC(C)=O)CO[C@@H]1C[C@@H]2O
active: CP291 478 nM | CP297 757 nM | CP305 601 nM | CP315 478 nM | CP325 536 nM | CP329 601 nM | CP335 269 nM | DFO2036 282 nM | DIV14 953 nM | DIV17 953 nM | DIV30 601 nM | Dd2 126 nM | ECU 891 nM | GB4 338 nM | HB3 1000 nM | ICS 398 nM | JCK 11200 nM | N140 631 nM | P93_24 631 nM | P94_40 355 nM

CC[C@]1(O)CC2CN(CCc3c([nH]c4ccccc34)[C@@](C(=O)OC)(c3cc4c(cc3OC)N(C)[C@H]3[C@@](O)(C(=O)OC)[C@H](OC(C)=O)[C@]5(CC)C=CCN6CC[C@]43[C@@H]65)C2)C1 (some centres undefined)
active: CP291 1900 nM | CP297 3010 nM | CP305 3380 nM | CP315 1690 nM | CP325 3380 nM | CP329 2390 nM | CP335 675 nM | DFO2036 3550 nM | DIV14 6750 nM | DIV17 6750 nM | DIV30 1900 nM | Dd2 178 nM | ECU 2240 nM | GB4 1900 nM | HB3 398 nM | ICS 708 nM | N140 2820 nM | P93_24 1260 nM | P94_40 1000 nM
